Screening data from PubChem.
The list is not random: actives were taken first. Their share in the collection is about 9.4%.
ELG1 genotoxic: induces genotoxicity in HEK293T cells with luciferase-tagged ELG1. Potency, µM (series often up to 46 µM), without a hit: at the highest dose activity change, positive = activation, hits mostly activators. AID 504466. 1.3% of 330,000 active. HEK293T ELG1-luciferase reporter, luminescence, 16 h; also: % of control where 0% means no effect; nearly all actives have a fitted effect of over 60% in size
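Quantitative HTS format in 1536-well plates. HEK293T ELG1-luciferase reporter cells receive test compound and are incubated 16 hr at 37 °C, 5% CO2; ONE-Glo added, 30 min room temperature, then luminescence read.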
NPC1 prom act: NPC1 promoter activation | Huh7 NPC1 promoter luciferase reporter, 24 h | AID 485313 | Potency, µM (doses to about 9.22 µM), inactives show at the top dose activation, most hits filed as activators | 2.4% of 320,000 active; also: % of control where 0% means no effect; nearly all actives have a fitted effect of over 60% in size
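Huh7 reporter cells (NPC1 promoter driving luciferase) are dosed with compound for 24 h at 37 °C, 5% CO2; luciferase detection reagent is then added and luminescence measured after 10 min at ambient temperature.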
FLuc modulator: inhibits or activates purified firefly luciferase, miR-21 counter-screen; AID 588342; 6.9% of 360,000 active; P08659; Potency, µM (doses to about 57.5 µM), inactives show at the top dose activity change, negative = inhibition, actives largely listed as inhibitors; purified FLuc, Km substrates, luminescence inhibition;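 also: plate controls were vehicle for no effect and reference inhibitor for full effect; nearly all actives have a fitted effect of over 55% in size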
Target sequence (P08659 whole entry, looked up): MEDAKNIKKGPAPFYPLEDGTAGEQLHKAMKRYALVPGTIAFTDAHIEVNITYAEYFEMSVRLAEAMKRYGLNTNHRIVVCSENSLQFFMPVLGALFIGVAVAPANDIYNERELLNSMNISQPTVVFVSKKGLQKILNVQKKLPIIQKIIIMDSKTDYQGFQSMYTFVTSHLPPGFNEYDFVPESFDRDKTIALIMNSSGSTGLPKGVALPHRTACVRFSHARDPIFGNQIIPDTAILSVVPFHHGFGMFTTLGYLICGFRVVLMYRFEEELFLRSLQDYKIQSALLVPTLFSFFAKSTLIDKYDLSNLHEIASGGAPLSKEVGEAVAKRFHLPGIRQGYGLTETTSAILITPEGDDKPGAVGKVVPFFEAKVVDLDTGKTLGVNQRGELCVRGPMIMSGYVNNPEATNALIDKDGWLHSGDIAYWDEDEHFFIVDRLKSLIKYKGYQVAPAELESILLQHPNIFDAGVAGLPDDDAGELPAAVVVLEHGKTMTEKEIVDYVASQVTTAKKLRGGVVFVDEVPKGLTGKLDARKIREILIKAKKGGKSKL
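Purified P. pyralis luciferase (10nM final) with 10uM D-luciferin and 10uM ATP (Km levels) in 50mM Tris acetate pH 7.5, 10mM Mg acetate, 0.01% Tween-20, 0.05% BSA; qHTS 6-point titration, ~60 µM downward; luminescence read.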
ELG1 repair inh: blocks ELG1-dependent DNA repair in HEK293T cells; 2.3% of 330,000 active; Potency, µM (top dose mostly 46.1 µM), without a hit: top-dose activity change, negative = inhibition, most hits filed as inhibitors; HEK293T ELG1-luciferase reporter, luminescence, 16 h; DNA damage induced by 5-fluorouridine; also: % is scaled to controls: 0 for no effect and ±100 for the full control effect; nearly all actives have a fitted effect of over 55% in size
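DMSO vehicle served as the neutral condition. Each well held 2,000 cells given 5-fluorouridine plus compound; after 16 hr at 37 °C/5% CO2, ONE-Glo was added and luciferase measured 30 min later.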
SMN2 splice enh: increases expression of the SMN2 splice variant; HEK293 SMN2-luciferase splicing reporter, luminescence, 30-36 h; Potency, µM (series often up to 46.1 µM), for the others: top-dose activity change, positive = activation, hits mostly activators; 2.8% of 210,000 active; also: % of control where 0% means no effect; nearly all actives have a fitted effect of over 55% in size
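qHTS luciferase splicing reporter: luminescence rises when SMN2 exon 7 is included in transfected HEK293 cells. Compound exposure lasted 30-36 h at 37C, with 4.5 mM final sodium butyrate as control, followed by a ONE-Glo read.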
Rab9 prom act: activators of Rab9 promoter; Potency, µM (series often up to 9.22 µM), inactives show top-dose activation, negative = inhibition, actives largely listed as activators; AID 485297; 2.8% of 320,000 active; Huh7 Rab9 promoter-luciferase reporter, luminescence, 24 h; also: % of control where 0% means no effect; nearly all actives have a fitted effect of over 60% in size
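Rab9 promoter-driven luciferase in stably transfected Huh7 cells; 1500 cells/well rested 2 h, exposed to compound in DMSO for 24 h at 37 °C, 5% CO2. Luminescence read 10 min after adding luciferase reagent at ambient temperature.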
Numbers without * were called inactive; u = inconclusive; x = no result given; [ ] = another dose, or the depositor's remark. Calls follow the shape of the dose curve; as a rule, active = well fitted curve in the direction sought with a large enough effect; inconclusive = small, poorly fitted or top-dose-only effect, or another doubt; inactive = no such curve, though single readings can be large; an effect the other way counts as inactive or inconclusive. Potency is read from the fitted curve at half-maximal effect.

SMILES	ELG1 genotoxic	NPC1 prom act	FLuc modulator	ELG1 repair inh	SMN2 splice enh	Rab9 prom act
Nc1cccc2c1C(=O)N(C(=O)c1ccco1)C2=O	0%	-6%	-11%	0%	x	1%
BrC(/C=N/Nc1nc(N2CCOCC2)nc(N2CCOCC2)n1)=C/c1ccccc1	-5%	-2%	1%	12µM*	-18%	1%
CCCOC(=O)c1ccc(Nc2nc3ccccc3nc2-n2nc(C)cc2C)cc1	x	x	1%	x	5%	x
CCN(CC)S(=O)(=O)c1cccc(NC(=O)c2ccc(SC)cc2OC)c1	-18%	-15%	u	u	-58%	-5%
Cc1ccccc1OCCC(=O)Nc1ccc2c(C)cc(=O)oc2c1	21%	-4%	3%	3%	x	15%
CC(=O)Nc1ccc(S(=O)(=O)N2CCC(c3nnnn3-c3ccccc3)CC2)cc1	x	x	0%	x	-1%	x
CCC(=O)Nc1sc2c(c1C(=O)Nc1ccccc1C)CCC(C)C2 (stereo not given)	x	x	-2%	x	x	x
CCN(CC)c1ccc(/C=N/N2C(=O)c3ccccc3C2=O)c(O)c1	-4%	21%	u	u	u	23%
CN(C)c1ccc(/C=C/C(=O)c2ccccc2O)cc1	u	3.5µM*	0.6µM*	u	x	u
Cc1ccc2oc(C(=O)Nc3nnc(CC(C)C)s3)cc(=O)c2c1	x	x	u	x	11%	x
COc1ccc(NC(=O)c2cccnc2Nc2ccc(OC)cc2)cc1	-2%	-5%	u	u	-4%	7%
CCOc1ccc(-c2cc(-c3nc(-c4ccc(C)cc4)no3)[nH]n2)cc1	x	x	21µM*	x	x	x
COc1ccc(CN(CCC(c2ccccc2)c2ccco2)C(=O)c2ccco2)cc1 (stereo not given)	-5%	-3%	-1%	u	-12%	-9%
CCSc1ncc(Cl)c(C(=O)N(Cc2ccccc2)c2ccc(OC)cc2)n1	x	x	-9%	x	-48%	x
CCN(CC)S(=O)(=O)c1cccc(S(=O)(=O)c2cccc(S(=O)(=O)N(CC)CC)c2)c1	-5%	-8%	-2%	8.9µM*	-56%	1%
O=C1OCCC1Sc1nnc(-c2ccc(O)cc2)o1 (stereo not given)	1%	2%	u	3%	-6%	-2%
CCCc1cc(C(=O)Nc2nnc(C)s2)cs1	u	u	9.5µM*	u	u	3.5µM*
Cc1cccc(C)c1OCC(=O)Nc1ncn[nH]1	-5%	-3%	-1%	15%	-9%	1%
CN(C)c1ccc(NC(=O)CCSc2nc(-c3ccco3)cc(C(F)(F)F)n2)cc1	x	x	9.5µM*	x	3%	x
CCCN=C(C)c1c(-c2ccccc2)[nH]n(-c2nc3ccccc3s2)c1=O	-12%	u	u	u	-34%	26%
c1ccc(-c2n[nH]c(-c3ccccc3)c2-c2nc3ccccc3[nH]2)cc1	-4%	-7%	-2%	17%	-17%	-6%
CCCc1cc(C(=O)Nc2cccc([N+](=O)[O-])c2)cs1	14%	u	11µM*	u	x	u
O=C(CC1SC(=O)NC1=O)Oc1ccc(/C=N/NC(=O)c2ccccc2O)cc1 (stereo not given)	9%	3%	17µM*	-27%	x	17%
CCCCN=C1NN=C(c2ccc3c(c2)OCCO3)CS1	1.8µM*	1.3µM*	3µM*	u	x	0.89µM*
CCc1ccc(-c2csc(NC(=O)COC(=O)CCc3nc4ccccc4s3)n2)cc1	u	2.8µM*	u	u	5.6µM*	3.2µM*
O=C(Nc1sc2c(c1C(=O)NCc1ccco1)CCCC2)c1ccc2c(c1)OCO2	10µM*	0%	12µM*	u	u	u
C/C(=N\NC(=S)Nc1ccc(C)c(C)c1)c1ccc(N2CCOCC2)cc1	-1%	11%	-21%	23µM*	-16%	-1%
CCOc1ccc(-c2cccc(NC(=O)COc3ccc(Cl)cc3)c2)nn1	-3%	9%	13µM*	-2%	x	10%
